Measured values taken from PubChem BioAssay (Tox21).
Records with an inconclusive call do not appear. Calls of active or inactive are those of the source. Unless noted, calls come from the whole dose curve; as a rule, active = well fitted curve in the direction sought with a large enough effect in the repeat runs; inconclusive = weak or mixed curves; inactive = no such curve, though single readings can be large; an effect the other way counts as inactive or inconclusive.

Key:
[1] = target: Acetylcholinesterase (Homo sapiens) (UniProt P22303); assay: Acetylcholinesterase (AChE) small molecule antagonists: enzyme-based qHTS assay (AID 1347397; calls by dose curve; note: nearly all actives have a fitted effect of over 55% in size); conditions: Potency: AChE enzyme activity inhibition
Chain of Acetylcholinesterase (Homo sapiens) (P22303 whole entry, looked up): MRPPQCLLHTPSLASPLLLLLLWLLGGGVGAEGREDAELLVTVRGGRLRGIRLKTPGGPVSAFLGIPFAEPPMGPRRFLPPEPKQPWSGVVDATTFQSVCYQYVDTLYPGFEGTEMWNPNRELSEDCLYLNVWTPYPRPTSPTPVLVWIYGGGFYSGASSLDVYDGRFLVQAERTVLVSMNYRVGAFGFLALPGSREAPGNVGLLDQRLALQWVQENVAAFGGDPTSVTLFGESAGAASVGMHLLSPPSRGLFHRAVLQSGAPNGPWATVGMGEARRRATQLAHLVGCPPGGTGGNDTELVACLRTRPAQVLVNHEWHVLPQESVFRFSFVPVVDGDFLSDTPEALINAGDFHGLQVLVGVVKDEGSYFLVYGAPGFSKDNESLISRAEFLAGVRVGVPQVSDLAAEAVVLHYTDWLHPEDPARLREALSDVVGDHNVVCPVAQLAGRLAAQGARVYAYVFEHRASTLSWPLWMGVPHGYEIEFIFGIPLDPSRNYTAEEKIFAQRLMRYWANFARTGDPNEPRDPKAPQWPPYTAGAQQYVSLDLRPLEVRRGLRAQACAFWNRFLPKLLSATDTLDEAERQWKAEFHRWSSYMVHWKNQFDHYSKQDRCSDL
Summary of the method: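 Human recombinant acetylcholinesterase; substrate acetylthiocholine; thiocholine quantified with DTNB (colorimetric). Compound preincubation 30 min RT; reaction 10 min RT.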

[2] = target: Acetylcholinesterase (Homo sapiens) (UniProt P22303); assay: Acetylcholinesterase (AChE) small molecule antagonists: fluorescence cell-based qHTS assay (AID 1347398; calls by dose curve; note: nearly all actives have a fitted effect of over 50% in size); conditions: Potency: AChE activity
Summary of the method: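 Thiocholine generated from acetylthiocholine by SH-SY5Y cell AChE is detected with Thiolite Green (Ex/Em 490/520 nm) after 40 min at room temperature, following 30 min compound pretreatment at 37 C.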

[3] = target: Acetylcholinesterase (Homo sapiens) (UniProt P22303); assay: Acetylcholinesterase (AChE) small molecule antagonists: enzyme-based qHTS assay with human liver microsomes (AID 1347399; calls by dose curve; note: nearly all actives have a fitted effect of over 60% in size); conditions: Potency: qHTS inhibition
Summary of the method: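 Recombinant human AChE (50 mU/mL in the enzyme mix) and human liver microsomes (0.25 mg/mL final) were preincubated with compound and NADPH (0.25 mg/mL final) for 30 min at 37 C. Acetylthiocholine/DTNB was then added; thiocholine was read colorimetrically after 10 min at room temperature.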

[4] = target: Cytochrome P450 2C19 (Homo sapiens) (UniProt P33261); assay: Cytochrome P450 Family 2 Subfamily C Member 19 (CYP2C19) small molecule antagonists: luciferase reporter qHTS assay (AID 1671197); note: nearly all actives have a fitted effect of over 65% in size; note: potency is the fitted concentration of half-maximal effect; for activity change, negative = inhibition: series mostly up to about 120 µM
Chain of Cytochrome P450 2C19 (Homo sapiens) (P33261 whole entry, looked up): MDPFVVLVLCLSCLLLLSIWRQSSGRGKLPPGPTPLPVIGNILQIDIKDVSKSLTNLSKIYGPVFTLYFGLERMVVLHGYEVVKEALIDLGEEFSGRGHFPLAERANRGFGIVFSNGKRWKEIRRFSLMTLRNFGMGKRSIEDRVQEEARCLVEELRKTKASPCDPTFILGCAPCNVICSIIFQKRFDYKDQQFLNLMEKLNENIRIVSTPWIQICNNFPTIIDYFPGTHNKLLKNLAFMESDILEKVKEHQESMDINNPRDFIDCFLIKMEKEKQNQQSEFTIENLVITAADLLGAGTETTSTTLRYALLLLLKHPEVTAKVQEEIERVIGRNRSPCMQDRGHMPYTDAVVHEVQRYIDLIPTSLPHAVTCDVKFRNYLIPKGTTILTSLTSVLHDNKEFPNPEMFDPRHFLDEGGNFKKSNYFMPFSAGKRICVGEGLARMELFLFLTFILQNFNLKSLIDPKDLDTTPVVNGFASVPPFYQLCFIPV
Summary of the method: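 P450-Glo CYP2C19 screening system; proluciferin substrate; DMSO compound stocks; 10 min RT preincubation; NADPH regeneration, 1 h at 37C; luciferin detection reagent, 20 min RT; luminescence as RLU.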

[5] = target: Cytochrome P450 2C9 (Homo sapiens) (UniProt P11712); assay: Cytochrome P450 Family 2 Subfamily C Member 9 (CYP2C9) small molecule antagonists: luciferase reporter qHTS assay (AID 1671198); note: nearly all actives have a fitted effect of over 50% in size; note: potency is the fitted concentration of half-maximal effect; for activity change, negative = inhibition: series mostly up to about 120 µM
Chain of Cytochrome P450 2C9 (Homo sapiens) (P11712 whole entry, looked up): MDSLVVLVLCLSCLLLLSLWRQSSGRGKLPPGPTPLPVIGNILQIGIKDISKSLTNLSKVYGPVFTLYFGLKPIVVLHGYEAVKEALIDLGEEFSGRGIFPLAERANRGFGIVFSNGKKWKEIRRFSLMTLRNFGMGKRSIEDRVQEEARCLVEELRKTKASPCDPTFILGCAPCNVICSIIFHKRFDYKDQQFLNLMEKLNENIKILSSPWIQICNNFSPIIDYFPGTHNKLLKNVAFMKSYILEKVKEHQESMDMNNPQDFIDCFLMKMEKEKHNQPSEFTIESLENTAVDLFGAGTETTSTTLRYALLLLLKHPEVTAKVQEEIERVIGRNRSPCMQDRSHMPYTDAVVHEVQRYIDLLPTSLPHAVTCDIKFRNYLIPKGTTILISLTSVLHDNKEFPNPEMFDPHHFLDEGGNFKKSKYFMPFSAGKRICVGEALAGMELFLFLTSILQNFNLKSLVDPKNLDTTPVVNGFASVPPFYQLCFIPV
Summary of the method: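 CYP2C9 activity was measured with a P450-Glo proluciferin substrate. Enzyme–substrate mix was held with compound for 10 min at room temperature, then NADPH regeneration solution was added for 1 h at 37C. Luciferin product was read as luminescence.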

[6] = target: Voltage-gated inwardly rectifying potassium channel KCNH2 (Homo sapiens) (UniProt Q12809); assay: Human Ether-a-go-go-Related Gene (hERG) channel small molecule antagonists: fluorescence cell-based qHTS assay (AID 1671200); note: nearly all actives have a fitted effect of over 50% in size; note: potency is the fitted concentration of half-maximal effect;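 for activity change, negative = inhibition: hERG-expressing U2OS cells given a thallium stimulus after FluxOR II dye loading; series mostly up to about 77 µM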
Chain of Voltage-gated inwardly rectifying potassium channel KCNH2 (Homo sapiens) (Q12809 whole entry, looked up): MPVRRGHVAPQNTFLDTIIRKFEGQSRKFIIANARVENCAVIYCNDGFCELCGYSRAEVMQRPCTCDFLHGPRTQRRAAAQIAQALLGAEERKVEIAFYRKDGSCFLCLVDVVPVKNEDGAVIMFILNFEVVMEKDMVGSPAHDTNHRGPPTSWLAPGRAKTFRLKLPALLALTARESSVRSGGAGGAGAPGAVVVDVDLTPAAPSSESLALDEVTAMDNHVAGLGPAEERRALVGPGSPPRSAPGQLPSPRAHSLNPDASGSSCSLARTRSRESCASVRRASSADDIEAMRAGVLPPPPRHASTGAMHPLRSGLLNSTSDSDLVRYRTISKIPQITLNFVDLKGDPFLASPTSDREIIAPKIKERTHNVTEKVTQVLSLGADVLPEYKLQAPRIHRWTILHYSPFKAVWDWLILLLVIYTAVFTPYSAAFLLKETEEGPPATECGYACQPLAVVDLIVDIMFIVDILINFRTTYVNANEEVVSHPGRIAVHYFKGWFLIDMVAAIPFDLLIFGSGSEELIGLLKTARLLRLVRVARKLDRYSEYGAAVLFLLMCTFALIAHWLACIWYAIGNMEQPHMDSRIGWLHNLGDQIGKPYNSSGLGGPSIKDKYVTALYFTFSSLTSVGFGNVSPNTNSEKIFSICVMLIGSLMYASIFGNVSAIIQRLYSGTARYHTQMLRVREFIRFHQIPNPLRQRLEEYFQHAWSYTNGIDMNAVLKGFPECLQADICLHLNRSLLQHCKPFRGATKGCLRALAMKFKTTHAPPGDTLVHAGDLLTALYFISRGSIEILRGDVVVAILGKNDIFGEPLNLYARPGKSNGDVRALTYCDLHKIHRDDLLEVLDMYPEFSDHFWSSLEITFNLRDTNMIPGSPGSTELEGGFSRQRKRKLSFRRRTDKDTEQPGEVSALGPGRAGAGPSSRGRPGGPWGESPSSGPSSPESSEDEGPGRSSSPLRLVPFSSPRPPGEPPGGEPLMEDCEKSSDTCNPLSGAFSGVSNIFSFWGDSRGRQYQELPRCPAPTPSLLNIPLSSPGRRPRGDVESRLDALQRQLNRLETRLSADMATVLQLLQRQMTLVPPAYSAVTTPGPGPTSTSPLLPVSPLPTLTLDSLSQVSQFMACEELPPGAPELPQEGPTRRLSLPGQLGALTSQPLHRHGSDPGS
Summary of the method: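 hERG-U2OS cells plated overnight at 37 C, loaded with FluxOR II dye 1 h at RT in dark; after 10 min, thallium stimulus added. Fluorescence (480/540 nm) read kinetically for 2 min at 1 s intervals.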

[7] = target: Cytochrome P450 3A4 (Homo sapiens) (UniProt P08684); assay: Cytochrome P450 Family 3 Subfamily A Member 4 (CYP3A4) small molecule antagonists: luciferase reporter qHTS assay (AID 1671201); note: nearly all actives have a fitted effect of over 50% in size; note: potency is the fitted concentration of half-maximal effect; for activity change, negative = inhibition: series mostly up to about 120 µM
Chain of Cytochrome P450 3A4 (Homo sapiens) (P08684 whole entry, looked up): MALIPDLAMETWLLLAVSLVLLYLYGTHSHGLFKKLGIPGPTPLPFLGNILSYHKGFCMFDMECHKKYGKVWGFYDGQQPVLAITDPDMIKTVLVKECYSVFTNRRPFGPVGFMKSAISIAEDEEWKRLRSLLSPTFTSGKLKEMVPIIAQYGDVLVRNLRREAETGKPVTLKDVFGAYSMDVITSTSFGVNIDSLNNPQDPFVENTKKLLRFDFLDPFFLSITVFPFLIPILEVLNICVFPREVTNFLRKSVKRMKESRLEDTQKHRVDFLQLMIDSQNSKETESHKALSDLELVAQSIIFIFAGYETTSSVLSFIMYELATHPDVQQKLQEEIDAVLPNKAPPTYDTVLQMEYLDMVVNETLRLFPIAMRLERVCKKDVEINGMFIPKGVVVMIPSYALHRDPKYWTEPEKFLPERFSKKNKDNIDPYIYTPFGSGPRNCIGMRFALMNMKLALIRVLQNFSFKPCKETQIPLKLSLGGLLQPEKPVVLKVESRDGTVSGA
Summary of the method: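 P450-Glo CYP3A4 luminescent assay: compounds preincubated 10 min at room temperature with enzyme and proluciferin substrate, NADPH regeneration added, 1 h room-temperature reaction, stopped with luciferin detection reagent; luminescence read after 20 min. Ketoconazole positive control.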

[8] = target: Cytochrome P450 1A2 (Homo sapiens) (UniProt P05177); assay: Cytochrome P450 Family 1 Subfamily A Member 2 (CYP1A2) small molecule antagonists: luciferase reporter qHTS assay (AID 1671199); note: nearly all actives have a fitted effect of over 50% in size; note: potency is the fitted concentration of half-maximal effect; for activity change, negative = inhibition: series mostly up to about 120 µM
Chain of Cytochrome P450 1A2 (Homo sapiens) (P05177 whole entry, looked up): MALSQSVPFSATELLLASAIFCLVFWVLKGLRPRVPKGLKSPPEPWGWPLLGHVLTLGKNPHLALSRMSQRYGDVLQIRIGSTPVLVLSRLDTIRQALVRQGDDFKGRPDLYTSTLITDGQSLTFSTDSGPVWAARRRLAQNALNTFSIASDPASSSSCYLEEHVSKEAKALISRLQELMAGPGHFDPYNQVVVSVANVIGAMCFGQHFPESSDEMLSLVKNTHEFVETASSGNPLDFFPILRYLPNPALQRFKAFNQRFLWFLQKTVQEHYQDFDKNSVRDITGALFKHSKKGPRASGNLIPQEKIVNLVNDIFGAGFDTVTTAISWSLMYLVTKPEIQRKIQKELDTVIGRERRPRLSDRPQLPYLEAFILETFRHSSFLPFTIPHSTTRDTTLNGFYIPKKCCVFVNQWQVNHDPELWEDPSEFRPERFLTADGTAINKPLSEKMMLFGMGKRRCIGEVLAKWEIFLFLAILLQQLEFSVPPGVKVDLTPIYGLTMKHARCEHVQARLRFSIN
Summary of the method: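 Enzymatic CYP1A2 assay, human, luminescent: 10 min compound–enzyme–substrate preincubation, 1 h NADPH-dependent turnover, 20 min detection step, room temperature throughout. Reduced light indicates lower CYP1A2 activity.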

[9] = target: Cytochrome P450 2D6 (Homo sapiens) (UniProt P10635); assay: Cytochrome P450 Family 2 Subfamily D Member 6 (CYP2D6) small molecule antagonists: luciferase reporter qHTS assay (AID 1671196); note: nearly all actives have a fitted effect of over 50% in size; note: potency is the fitted concentration of half-maximal effect; for activity change, negative = inhibition: series mostly up to about 120 µM
Chain of Cytochrome P450 2D6 (Homo sapiens) (P10635 whole entry, looked up): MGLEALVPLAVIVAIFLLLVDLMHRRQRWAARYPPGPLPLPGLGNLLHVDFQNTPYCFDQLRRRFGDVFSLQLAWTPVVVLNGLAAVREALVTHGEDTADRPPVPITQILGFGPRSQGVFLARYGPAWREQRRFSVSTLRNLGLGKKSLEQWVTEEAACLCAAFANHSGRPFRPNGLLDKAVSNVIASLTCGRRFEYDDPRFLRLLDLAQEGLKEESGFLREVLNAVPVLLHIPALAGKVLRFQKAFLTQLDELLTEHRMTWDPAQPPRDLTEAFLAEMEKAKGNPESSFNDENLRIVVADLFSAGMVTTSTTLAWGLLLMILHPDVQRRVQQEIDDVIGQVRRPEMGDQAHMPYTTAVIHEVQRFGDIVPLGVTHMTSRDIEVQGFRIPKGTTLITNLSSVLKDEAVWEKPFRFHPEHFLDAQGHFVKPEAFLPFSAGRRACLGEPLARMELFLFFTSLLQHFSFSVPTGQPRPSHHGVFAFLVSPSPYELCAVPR
Summary of the method: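 Each well received CYP2D6 with its proluciferin substrate and chemical, sat 10 min, then got NADPH regeneration solution for 1 h at room temperature. Luminescence in RLU served as the activity measure.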
% is set by controls: 0 for no effect and ±100 for the full control effect.

CNC(=O)CSP(=O)(OC)OC
inactive: Potency [1] | Potency [2] | Potency [3] | Potency [4] | Potency [5] | Potency [6] | Potency [7]

CCN(CC)CCN1C(=O)CN=C(c2ccccc2F)c2cc(Cl)ccc21
active: Potency [6] 3.79 µM
inactive: Potency [1] | Potency [2] | Potency [3] | Potency [4] | Potency [8]

CC(C)C(Nc1ccc(C(F)(F)F)cc1Cl)C(=O)OC(C#N)c1cccc(Oc2ccccc2)c1 (centres undefined)
active: Potency [4] 9.01 µM | Potency [5] 6.38 µM
inactive: Potency [1] | Potency [2] | Potency [3] | Potency [6]

CCOP(=S)(NC(C)C)Oc1ccccc1C(=O)OC(C)C (centres undefined)
active: Potency [4] 0.2 µM | Potency [5] 1.42 µM | Potency [8] 8.94 µM | Potency [7] 710 nM
inactive: Potency [1] | Potency [2] | Potency [3] | Potency [6]

C[C@]12Cc3cn[nH]c3C[C@@H]1CC[C@@H]1[C@@H]2CC[C@@]2(C)[C@H]1CC[C@]2(C)O
active: Potency [4] 0.776 µM
inactive: Potency [1] | Potency [2] | Potency [3] | Potency [8] | Potency [6]

O=C(O)CCCCCCNC1c2ccccc2CCc2ccccc21
inactive: Potency [1] | Potency [2] | Potency [3] | Potency [4] | Potency [5] | Potency [8] | Potency [6] | Potency [7]

O=[N+]([O-])c1cc(C(F)(F)F)c(Cl)c([N+](=O)[O-])c1Nc1ncc(C(F)(F)F)cc1Cl
active: Potency [4] 12.6 µM | Potency [5] 0.564 µM | Potency [8] 35.6 µM | Potency [7] 20000 nM
inactive: Potency [1] | Potency [2] | Potency [3]

CNN
inactive: Potency [1] | Potency [2] | Potency [3] | Potency [4] | Potency [5] | Potency [8] | Potency [6] | Potency [7]

CC(C)=CC1C(C(=O)OC(C#N)c2cccc(Oc3ccccc3)c2)C1(C)C (centres undefined)
active: Potency [4] 31.7 µM | Potency [5] 10 µM
inactive: Potency [1] | Potency [2] | Potency [3] | Potency [6] | Potency [7]

COc1cnc(OC)n2nc(NS(=O)(=O)c3c(OCC(F)F)cccc3C(F)(F)F)nc12
inactive: Potency [1] | Potency [2] | Potency [3] | Potency [9] | Potency [6]

CCCCCCCc1ccc(O)cc1
active: Potency [4] 20 µM | Potency [8] 35.6 µM
inactive: Potency [1] | Potency [2] | Potency [3] | Potency [7]

CCCN
inactive: Potency [1] | Potency [2] | Potency [3] | Potency [4] | Potency [5] | Potency [6] | Potency [7]

CC1CN1 (centres undefined)
inactive: Potency [1] | Potency [2] | Potency [3] | Potency [5] | Potency [6] | Potency [7]

CCCCC(CC)COC(=O)c1ccccc1C(=O)OCC(CC)CCCC (centres undefined)
inactive: Potency [1] | Potency [2] | Potency [3] | Potency [6]
active: Potency [4] 14.2 µM | Potency [8] 33.6 µM

[O]=[Cr][O][Cr]=[O]
active: Potency [9] 2.58 µM
inactive: Potency [1] | Potency [2] | Potency [3] | Potency [5] | Potency [6] | Potency [7]

CCC[CH2][Sn]([CH2]CCC)([O]C(C)=O)[O]C(C)=O
inactive: Potency [1] | Potency [2] | Potency [3] | Potency [4] | Potency [5] | Potency [8] | Potency [6]

CC(C)N(C(=O)SC/C(Cl)=C/Cl)C(C)C
inactive: Potency [1] | Potency [2] | Potency [9]
active: Potency [4] 3.19 µM | Potency [5] 31.9 µM

CCNS(=O)(=O)C(F)(F)C(F)(F)C(F)(F)C(F)(F)C(F)(F)C(F)(F)C(F)(F)C(F)(F)F
active: Potency [5] 1.52 µM
inactive: Potency [1] | Potency [2] | Potency [3] | Potency [8] | Potency [6] | Potency [7]

CC(C)c1c(CN(C)C(C)Cc2ccccc2)n(C)n(-c2ccccc2)c1=O (centres undefined)
active: Potency [4] 6.92 µM | Potency [5] 4.36 µM | Potency [7] 1740 nM
inactive: Potency [1] | Potency [2] | Potency [3] | Potency [6]

OCC(Br)CBr (centres undefined)
inactive: Potency [1] | Potency [2] | Potency [3] | Potency [4] | Potency [5] | Potency [6] | Potency [7]

Clc1c(Cl)c(Cl)c(Cl)c(Cl)c1Cl
inactive: activity change, negative = inhibition [1] -1.5% [at 10.5 µM] | activity change, negative = inhibition [2] 3.1% [at 10.5 µM] | activity change, negative = inhibition [9] -7.24% [at 10.5 µM] | activity change, negative = inhibition [4] 17.2% [at 10.5 µM] | activity change, negative = inhibition [5] -2.13% [at 10.5 µM] | activity change, negative = inhibition [8] -10.9% [at 10.5 µM] | activity change, negative = inhibition [6] 10.1% [at 6.97 µM]

Oc1cc(Cl)c(Cl)c(Cl)c1Cl
inactive: Potency [1] | Potency [2] | Potency [3] | Potency [4] | Potency [6]
active: Potency [8] 27.6 µM

CCC1COC(Cn2cncn2)(c2ccc(Cl)cc2Cl)O1 (centres undefined)
active: Potency [4] 0.317 µM | Potency [5] 6.33 µM | Potency [8] 28.3 µM | Potency [7] 89.4 nM
inactive: Potency [1] | Potency [2] | Potency [3] | Potency [6]
